Key:
Test in all cases: log2 ratio of Biotin-Ahx-Ub-VS probe labelling (compound/DMSO); higher = less target engagement, active = hit call of the paper (q ≤ 0.05, log2 ratio ≤ -1)
Conditions in all cases: treatment time: 3 h
[1] = compound: ClCC(=O)N[C@H]1CCCc2ccccc12
In short: (§1)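 Values are average ratios of compound to vehicle from an unpaired t-test, limited to proteins with at least two unique peptides. HEK293T lysate (495 µg per sample, in Tris/CHAPS/IGEPAL buffer with protease inhibitors) was exposed in triplicate to a concentration series of compound or to vehicle for 3 h, then to Biotin-Ahx-Ub-VS at 0.5 µM final for 1 h. Labelled deubiquitinases were enriched on NeutrAvidin, digested with LysC and trypsin, and analysed by diaPASEF LC-MS/MS. Ratios are given on a log2 scale from Spectronaut label-free protein quantities normalised to the global median.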

[2] = compound: CCC1N(CCc2cc(OC)c(Cl)cc12)C(=O)CCl
In short: (§2)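 For activity-based profiling, 495 µg portions of HEK293T lysate in Tris/CHAPS/IGEPAL buffer with protease inhibitors were treated in triplicate with compound at 50 or 200 µM or with DMSO for 3 h. A 1 h incubation with Biotin-Ahx-Ub-VS (0.5 µM final) followed, then NeutrAvidin enrichment, LysC and trypsin digestion and diaPASEF LC-MS/MS. The compound/DMSO base-two log ratios were averaged from median-normalised label-free quantities using an unpaired t-test. Proteins needed at least 2 unique peptides to be included.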

[3] = compound: CCCC1N(CCc2cc(OC)c(OC)cc12)C(=O)CCl
In short: as §2

[4] = compound: CN(Cc1cccc(Br)c1)C(=O)CCl
In short: as §2

[5] = compound: CN(Cc1ccccc1)C(=O)CCl
In short: as §2

[6] = compound: COc1ccc(CN(C)C(=O)CCl)cc1
In short: as §2

[7] = compound: COc1cccc(CN(CCCc2ccccc2)C(=O)CCl)c1
In short: as §2

[8] = compound: ClCC(=O)N1CCc2cc(Cl)c(Cl)cc2C1
In short: as §2

[9] = compound: ClCC(=O)N1CCc2nc(ncc2C1)-c1ccccc1
In short: as §2

[10] = compound: ClCC(=O)N1CCc2nocc2C1
In short: as §2

[11] = compound: ClCC(=O)N1CCc2scc(Br)c2C1
In short: as §2

[12] = compound: ClCC(=O)NC(C1CCCC1)c1cccs1
In short: as §2

[13] = compound: CCC1N(CCc2sccc12)C(=O)CCl
In short: as §2

[14] = compound: CN1c2ccccc2C(CS1(=O)=O)NC(=O)CCl
In short: as §2

[15] = compound: Cl.ClCC(=O)N1CCc2ncncc2C1
In short: as §2

[16] = compound: Cl.Cn1ncc2C(CCCc12)NC(=O)CCl
In short: as §2

[17] = compound: ClCC(=O)NC1CCOc2ccccc12
In short: as §2

[18] = compound: ClCC(=O)NC1CCCc2ccccc12
In short: as §1

[19] = compound: ClCC(=O)N[C@@H]1CCCc2ccccc12
In short: as §1

Measured: log2 ratio of Biotin-Ahx-Ub-VS probe labelling

UCHL1 (UniProt P09936)
UniProt P09936, sequence (P09936 whole entry, looked up): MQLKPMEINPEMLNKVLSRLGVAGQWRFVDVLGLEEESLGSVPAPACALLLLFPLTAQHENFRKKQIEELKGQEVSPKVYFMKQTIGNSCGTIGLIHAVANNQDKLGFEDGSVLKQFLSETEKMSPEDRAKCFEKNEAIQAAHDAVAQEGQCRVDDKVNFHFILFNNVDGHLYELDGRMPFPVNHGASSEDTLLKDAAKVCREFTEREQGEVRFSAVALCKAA
inactive: [1]; compound concentration: 3.13uM -0.239 | [1]; compound concentration: 6.25uM -0.187 | [1]; compound concentration: 12.5uM -0.239 | [1]; compound concentration: 25uM -0.196 | [1]; compound concentration: 50uM -0.16 | [1]; compound concentration: 100uM -0.204 | [1]; compound concentration: 200uM -0.267 | [2]; compound concentration: 50uM 0.0838 | [2]; compound concentration: 200uM 0.00983 | [3]; compound concentration: 50uM -0.262 | [3]; compound concentration: 200uM -0.45 | [4]; compound concentration: 50uM -0.0723 | [4]; compound concentration: 200uM 0.424 | [5]; compound concentration: 50uM -0.373 | [5]; compound concentration: 200uM -0.192 | [6]; compound concentration: 50uM -0.293 | [6]; compound concentration: 200uM 0.0271 | [7]; compound concentration: 50uM 0.0165 | [7]; compound concentration: 200uM 0.0676 | [8]; compound concentration: 50uM 0.153 | [8]; compound concentration: 200uM -0.0523 | [9]; compound concentration: 50uM 0.109 | [9]; compound concentration: 200uM -0.0372 | [10]; compound concentration: 50uM -0.379 | [10]; compound concentration: 200uM -0.3 | [11]; compound concentration: 50uM -0.0189 | [11]; compound concentration: 200uM -0.0895 | [12]; compound concentration: 50uM -0.0993 | [12]; compound concentration: 200uM -0.00199

UniProt Q9UGI0
UniProt Q9UGI0, sequence (Q9UGI0 whole entry): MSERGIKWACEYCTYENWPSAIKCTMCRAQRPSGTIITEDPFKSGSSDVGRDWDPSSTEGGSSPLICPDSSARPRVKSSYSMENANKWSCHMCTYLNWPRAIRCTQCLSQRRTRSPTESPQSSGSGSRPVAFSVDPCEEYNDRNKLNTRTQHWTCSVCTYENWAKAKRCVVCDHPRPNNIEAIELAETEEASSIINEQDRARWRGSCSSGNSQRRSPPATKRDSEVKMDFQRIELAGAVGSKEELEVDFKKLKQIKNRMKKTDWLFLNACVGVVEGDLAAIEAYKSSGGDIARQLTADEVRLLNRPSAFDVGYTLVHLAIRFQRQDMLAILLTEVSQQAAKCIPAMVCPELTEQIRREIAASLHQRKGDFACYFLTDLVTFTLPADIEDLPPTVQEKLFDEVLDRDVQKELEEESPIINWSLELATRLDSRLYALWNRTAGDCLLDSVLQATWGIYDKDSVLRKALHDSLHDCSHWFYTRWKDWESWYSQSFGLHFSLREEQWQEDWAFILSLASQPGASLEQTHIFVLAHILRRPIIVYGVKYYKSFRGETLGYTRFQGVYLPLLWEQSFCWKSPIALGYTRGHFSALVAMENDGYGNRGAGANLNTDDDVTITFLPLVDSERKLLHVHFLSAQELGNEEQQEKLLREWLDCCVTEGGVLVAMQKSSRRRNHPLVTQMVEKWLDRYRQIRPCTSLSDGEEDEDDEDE
inactive: [13]; compound concentration: 50uM -0.292 | [13]; compound concentration: 200uM -0.203 | [14]; compound concentration: 50uM -0.406 | [14]; compound concentration: 200uM 0.104 | [15]; compound concentration: 50uM -0.538 | [15]; compound concentration: 200uM -0.31 | [16]; compound concentration: 50uM -0.202 | [16]; compound concentration: 200uM 0.279 | [17]; compound concentration: 50uM 0.0945 | [17]; compound concentration: 200uM -0.4 | [18]; compound concentration: 0.78uM -0.0262 | [18]; compound concentration: 1.56uM 0.0502 | [18]; compound concentration: 3.13uM -0.0706 | [18]; compound concentration: 6.25uM 0.0502 | [18]; compound concentration: 12.5uM 0.00734 | [18]; compound concentration: 25uM -0.073 | [18]; compound concentration: 50uM -0.0421 | [18]; compound concentration: 100uM -0.161 | [18]; compound concentration: 200uM -0.304 | [19]; compound concentration: 0.78uM 0.0537 | [19]; compound concentration: 1.56uM -0.0707 | [19]; compound concentration: 3.13uM 0.111 | [19]; compound concentration: 6.25uM -0.134 | [19]; compound concentration: 12.5uM -0.0472 | [19]; compound concentration: 25uM -0.0247 | [19]; compound concentration: 50uM -0.136 | [19]; compound concentration: 100uM -0.218 | [19]; compound concentration: 200uM -0.262 | [1]; compound concentration: 0.78uM -0.114 | [1]; compound concentration: 1.56uM 0.117 | [1]; compound concentration: 3.13uM -0.00437 | [1]; compound concentration: 6.25uM -0.00155 | [1]; compound concentration: 12.5uM -0.143 | [1]; compound concentration: 25uM -0.115 | [1]; compound concentration: 50uM 0.0192 | [1]; compound concentration: 100uM -0.022 | [1]; compound concentration: 200uM -0.133 | [2]; compound concentration: 50uM -0.0637 | [2]; compound concentration: 200uM -0.0883 | [3]; compound concentration: 50uM -0.0341 | [3]; compound concentration: 200uM -0.418 | [4]; compound concentration: 50uM -0.13 | [4]; compound concentration: 200uM -0.336 | [5]; compound concentration: 50uM -0.482 | [5]; compound concentration: 200uM -0.697 | [6]; compound concentration: 50uM -0.127 | [6]; compound concentration: 200uM -0.258 | [7]; compound concentration: 50uM -0.157 | [7]; compound concentration: 200uM -0.231 | [8]; compound concentration: 50uM 0.132 | [8]; compound concentration: 200uM -0.542 | [9]; compound concentration: 50uM 0.0381 | [9]; compound concentration: 200uM -0.223 | [10]; compound concentration: 50uM -0.539 | [11]; compound concentration: 50uM -0.277 | [12]; compound concentration: 50uM -0.0906 | [12]; compound concentration: 200uM 0.116
active: [10]; compound concentration: 200uM -1.16 | [11]; compound concentration: 200uM -1.14

USP39 (UniProt Q53GS9)
UniProt Q53GS9, sequence (Q53GS9 whole entry): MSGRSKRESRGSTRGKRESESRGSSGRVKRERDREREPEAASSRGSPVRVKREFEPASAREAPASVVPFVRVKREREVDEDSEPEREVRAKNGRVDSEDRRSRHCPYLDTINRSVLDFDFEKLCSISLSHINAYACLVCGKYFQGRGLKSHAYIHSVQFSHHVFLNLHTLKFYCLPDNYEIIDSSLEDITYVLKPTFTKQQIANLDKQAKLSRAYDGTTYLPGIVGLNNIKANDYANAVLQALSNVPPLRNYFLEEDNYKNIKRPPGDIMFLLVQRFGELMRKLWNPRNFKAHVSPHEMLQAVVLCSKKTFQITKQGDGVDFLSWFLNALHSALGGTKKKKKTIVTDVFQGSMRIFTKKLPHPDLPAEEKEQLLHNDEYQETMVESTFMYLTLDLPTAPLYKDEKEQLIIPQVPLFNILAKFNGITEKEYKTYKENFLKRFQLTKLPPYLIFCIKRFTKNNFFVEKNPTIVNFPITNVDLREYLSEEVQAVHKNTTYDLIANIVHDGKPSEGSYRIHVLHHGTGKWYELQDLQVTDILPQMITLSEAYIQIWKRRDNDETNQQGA
inactive: [13]; compound concentration: 50uM 0.0546 | [13]; compound concentration: 200uM -0.102 | [14]; compound concentration: 50uM -0.157 | [14]; compound concentration: 200uM -0.0618 | [15]; compound concentration: 50uM 0.0365 | [15]; compound concentration: 200uM -0.18 | [16]; compound concentration: 50uM 0.0136 | [16]; compound concentration: 200uM -0.0545 | [17]; compound concentration: 50uM 0.225 | [17]; compound concentration: 200uM -0.157 | [18]; compound concentration: 0.78uM -0.0849 | [18]; compound concentration: 1.56uM 0.00415 | [18]; compound concentration: 3.13uM -0.107 | [18]; compound concentration: 6.25uM -0.121 | [18]; compound concentration: 12.5uM -0.133 | [18]; compound concentration: 25uM -0.219 | [18]; compound concentration: 50uM -0.32 | [18]; compound concentration: 100uM -0.0966 | [18]; compound concentration: 200uM -0.188 | [19]; compound concentration: 0.78uM -0.138 | [19]; compound concentration: 1.56uM -0.0134 | [19]; compound concentration: 3.13uM 0.0533 | [19]; compound concentration: 6.25uM -0.0819 | [19]; compound concentration: 12.5uM -0.132 | [19]; compound concentration: 25uM -0.181 | [19]; compound concentration: 50uM -0.277 | [19]; compound concentration: 100uM -0.108 | [19]; compound concentration: 200uM -0.208 | [1]; compound concentration: 0.78uM 0.0296 | [1]; compound concentration: 1.56uM -0.22 | [1]; compound concentration: 3.13uM -0.0221 | [1]; compound concentration: 6.25uM -0.000844 | [1]; compound concentration: 12.5uM -0.0179 | [1]; compound concentration: 25uM -0.167 | [1]; compound concentration: 50uM -0.0419 | [1]; compound concentration: 100uM -0.206 | [1]; compound concentration: 200uM -0.187 | [2]; compound concentration: 50uM 0.209 | [2]; compound concentration: 200uM 0.0808 | [3]; compound concentration: 50uM -0.0814 | [3]; compound concentration: 200uM -0.0567 | [4]; compound concentration: 50uM 0.105 | [4]; compound concentration: 200uM -0.535 | [5]; compound concentration: 50uM -0.0746 | [5]; compound concentration: 200uM 0.0651 | [6]; compound concentration: 50uM 0.011 | [6]; compound concentration: 200uM -0.086 | [7]; compound concentration: 50uM 0.17 | [7]; compound concentration: 200uM 0.063 | [8]; compound concentration: 50uM 0.017 | [8]; compound concentration: 200uM -0.298 | [9]; compound concentration: 50uM 0.044 | [9]; compound concentration: 200uM 0.117 | [10]; compound concentration: 50uM -0.102 | [10]; compound concentration: 200uM -0.0827 | [11]; compound concentration: 50uM -0.0611 | [11]; compound concentration: 200uM -0.272 | [12]; compound concentration: 50uM 0.165 | [12]; compound concentration: 200uM 0.014

From the supplement of paper PMC11732987, “Enantioselective OTUD7B fragment discovery through chemoproteomics screening and high-throughput optimisation” (Communications Chemistry, 2025)
